From PubChem
D2 PAM-1 = positively modulates the human D2 dopamine receptor allosterically | potentiation, % at 10 µM | HEK293 T-REx D2, calcium flux, EC20 dopamine potentiation | 340,000 compounds, 0.34% hits | AID 485347 | P14416;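 active = potentiation over 3 SD above the plate norm, cut at about 30% in these data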
Target sequence (P14416 whole entry, looked up): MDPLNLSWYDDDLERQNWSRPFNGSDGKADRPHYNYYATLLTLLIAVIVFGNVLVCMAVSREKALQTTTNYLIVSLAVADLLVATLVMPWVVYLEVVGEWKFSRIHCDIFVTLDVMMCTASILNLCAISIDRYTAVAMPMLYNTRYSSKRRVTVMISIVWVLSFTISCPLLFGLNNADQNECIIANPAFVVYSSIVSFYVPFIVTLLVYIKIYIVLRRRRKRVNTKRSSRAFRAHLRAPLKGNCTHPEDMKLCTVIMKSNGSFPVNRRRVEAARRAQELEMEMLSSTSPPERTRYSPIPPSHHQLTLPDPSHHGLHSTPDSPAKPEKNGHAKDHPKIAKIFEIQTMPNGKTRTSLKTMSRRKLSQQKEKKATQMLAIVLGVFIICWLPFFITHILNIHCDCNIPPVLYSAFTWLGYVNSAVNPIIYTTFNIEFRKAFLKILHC
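Potentiation of an EC20 dopamine calcium response measured kinetically over 180 s, after a preceding 180 s compound-only read flagging agonists. Cells: inducible Hek293 Trex D2 line, 4000/well, cultured overnight at 30 C before dye loading.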
D2 PAM-2 = human D2 receptor positive allosteric modulation; DiscoveRx D2 beta-arrestin cells, luminescence, 90 min; 100% = 57 uM dopamine signal; potentiation, % (no concentration beside the values); 360,000 compounds, 0.23% hits; AID 624464; in the data active = potentiation above about 50%; inconclusive = mostly about 30% to 49%
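PathHunter D2 cells, attached overnight at 37 deg C, received compound in DMSO plus dopamine at EC20 (50 nM final) for 90 min at 37 deg C. Beta-arrestin recruitment was read as luminescence after 1 h with detection reagent at ambient temperature.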
D2 ag-1 = agonists of human D2 dopamine receptor. activation, % at 2 µM. 340,000 compounds, 0.53% hits. HEK293 T-REx D2 cells, calcium flux agonist mode;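 active = activation over 3 SD above normal in the single-dose calcium agonist read, cut at about 30% in these data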
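HEK293 Trex D2 cells, tetracycline-induced, o/n 30 C 5% CO2; no-wash Ca dye, RT 30–90 min; 10-cycle baseline, 23 nl cpd added, kinetic Ca read 180 s; agonist hits = positive Ca response.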
D2 ag-2 = human D2 receptor agonism in beta-arrestin assay. 360,000 compounds, 0.084% hits. activation, % (no concentration beside the values). DiscoveRx PathHunter D2 beta-arrestin, luminescence, 90 min; 100% = 57 uM dopamine signal. P14416; in the data active = activation above about 40%; inconclusive = between about 15% and that limit
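Agonist mode: compounds alone added to overnight-plated D2 PathHunter cells for 90 min at 37 C, with 57 uM final dopamine (EC100) defining full response. Beta-arrestin recruitment detected by chemiluminescent reagent, read after 1 h at ambient temperature.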
D2 antagonist = D2 dopamine receptor (human) antagonism | P14416 | HEK293 TREx D2 cells, calcium flux, dopamine EC80 | inhibition, % at 10 µM | 340,000 compounds, 2% hits | AID 485344; in the data active = inhibition above about 30%; inactive = below that, where a call was filed
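Tetracycline-induced HEK293 T-REx cells expressing D2 force-coupled to calcium signalling were dye-loaded, exposed to compound for 180 s, then challenged with an EC80 of dopamine; calcium flux was followed kinetically for a further 180 s.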
B2AR arrestin = agonists driving beta-arrestin recruitment to human beta2-adrenergic receptor | AID 492947 | beta-arrestin recruitment to beta2AR, cell-based reporter | Potency, µM (highest dose often 46.1 µM), actives largely listed as activators | P07550 | 330,000 compounds, 0.02% hits; also: nearly all actives have a fitted effect of over 65% in size
D3 ag = D3 receptor agonism confirmed, beta-arrestin readout; shares compounds with D2 ag-1; DiscoveRx D3 beta-arrestin cells, luminescence, 90 min; AID 720506; Potency, µM (top dose mostly 76.9 µM), actives largely listed as activators; 2,300 compounds, 4% hits; also: nearly all actives have a fitted effect of over 70% in size
D2 ag-3 = activates human D2 dopamine receptor in D3 counterscreen. shares compounds with D2 ag-1. DiscoveRx PathHunter D2 beta-arrestin, luminescence, 90 min; response scale: percent relative to full dopamine signal. Potency, µM (top dose mostly 76.9 µM), actives largely listed as activators. 2,300 compounds, 5.9% hits; also: nearly all actives have a fitted effect of over 70% in size
Large screens that a line does not name were inactive (follow-up assays come after a bar, where shown); ! = not confirmed by another sample. A selection: hits, their analogues and other compounds. The true share with any hit is near 2.4%. Unless noted, calls follow the shape of the dose curve; as a rule, active = well fitted activation curve with a large enough effect; inconclusive = small, poorly fitted or top-dose-only effect; inactive = flat fitted curve, though single readings scatter.

N#Cc1cccnc1N1CCN(C(=O)c2cccc3c2C(=O)c2ccc(Cl)cc2S3(=O)=O)CC1	none
COc1cc(/C=N/NC(=O)c2cccnc2)cc(Br)c1O	none
CC(C)C(=O)N(c1ccc(F)cc1)C1C=CS(=O)(=O)C1 (centres undefined)	none
CCOc1ccc(S(=O)(=O)N2CCCCC2)cc1NC(=O)Cc1ccc(OC)cc1	none (no result: D2 PAM-1, D2 ag-1, D2 antagonist, B2AR arrestin)
COC(=O)Cn1c2ccc(F)cc2c2nc(C)sc21	D2 ag-1 37.8 | D3 ag inactive | D2 ag-3 inactive
COc1cccc(CN2CCN(C(=O)c3cccc(OC)c3)CC2)c1	none
CCN(CC)CC(C)CNC(=O)CN1C(=O)CSc2ccc(S(=O)(=O)N3CCOCC3)cc21 (centres undefined)	D2 ag-1 54.3! | D3 ag inactive | D2 ag-3 inactive
COc1ccc(C(=O)N2CCN(CCNC(=O)C(=O)Nc3ccc(F)cc3)CC2)cc1	none
O=C(NCCN1CCN(c2ccccc2F)CC1)c1ccc2nc3ccccc3c(=O)n2c1	D2 ag-1 67, D2 antagonist 57 | D3 ag inactive | D2 ag-3 inconclusive
COc1cc(C(C)=O)ccc1OCC(O)CN1CCN(c2ccc(F)cc2)CC1 (centres undefined)	D2 ag-1 41, D2 antagonist 40 | D3 ag inactive | D2 ag-3 inactive
COc1ccccc1NC(=O)CN(c1ccc(C(C)C)cc1)S(=O)(=O)c1c(C)noc1C	none (no result: D2 PAM-2, D2 ag-2, D2 antagonist, B2AR arrestin)
Cc1cc(NC(=O)CSc2nc3[nH]c(=O)cc(O)c3s2)ccc1Br	none (no result: D2 PAM-1, D2 ag-1, D2 antagonist)
O=C1C2CCCN2C(=O)N1CCN1CCN(c2ccccc2)CC1 (centres undefined)	D2 ag-1 42.0, D2 antagonist 70.8 | D3 ag inactive | D2 ag-3 inactive
Cn1c(=O)c2c(nc(SCC(=O)c3ccc(F)cc3)n2C)n(C)c1=O	none
Cn1c(C(=O)NCCN2CCN(c3ccccc3F)CC2)cc2c(=O)n(C)c3ccccc3c21	D2 ag-1 54, D2 antagonist 95 | D3 ag inactive | D2 ag-3 inactive
CCOC(=O)N1CCN(Cc2ccc3c(c2)OCO3)CC1	D2 PAM-2 inconclusive, D2 ag-1 85.6, D2 ag-2 52.8, D2 antagonist 80.9 | D3 ag inactive | D2 ag-3 5.01µM
Nc1cccc(C#Cc2ccc3c(=O)c4ccccc4oc3c2)c1	none | D3 ag inactive | D2 ag-3 inactive
CCOc1ccc(Cn2c3ccc(OC)cc3c3nc4ccccc4nc32)cc1	none
O=c1c(O)c(-c2ccccc2)oc2ccccc12	none (no result: D2 PAM-1, D2 ag-1, D2 antagonist, B2AR arrestin)
COc1ccc(/C=c2\s/c(=C/C(=O)c3ccc(C)cc3)[nH]c2=O)cc1OC	none | D3 ag inactive | D2 ag-3 inactive
CN(CCOC(=O)c1cccc(Br)c1)C(C)(C)C	D2 ag-1 70.6, D2 antagonist 31.1 | D3 ag inactive | D2 ag-3 inactive
C=CCn1c(SCC(=O)c2ccc(O)c(O)c2)nnc1-c1cccc(OC)c1	D2 ag-1 40.7 | D3 ag inactive | D2 ag-3 inactive
COc1cc(NC(=O)CCN2CCN(c3ccccc3OC)CC2)cc(OC)c1	none (no result: D2 PAM-1, D2 ag-1, D2 antagonist, B2AR arrestin)
COC(=O)c1nn(-c2ccc(C)cc2)c2nnc(Cc3ccccc3)c(=O)n12	none
O=[N+]([O-])c1ccc(O)c(/C=N/NC(=S)Nc2ccc(Cl)cc2Cl)c1	none
CCN(CC)C(=O)COC(=O)C1CCN(S(=O)(=O)c2ccc3c(c2)OCCO3)CC1	none | D3 ag inactive | D2 ag-3 inactive
OC(COCC1COc2ccccc2O1)CN1CCN(c2ccccc2)CC1 (centres undefined)	D2 ag-1 67, D2 ag-2 inconclusive, D2 antagonist 60 | D3 ag inconclusive | D2 ag-3 inconclusive
CCCC(C)NC(=O)Cc1ccc(Br)cc1 (centres undefined)	none | D3 ag inactive | D2 ag-3 inactive
CCN(CC)S(=O)(=O)c1cc(NC(=O)CSc2nccn2C)ccc1C	none
COc1cccc(CN2CCN(C3CCN(c4cccc(C)c4C)CC3)CC2CCO)c1 (centres undefined)	D2 ag-1 70.8, D2 ag-2 inconclusive, D2 antagonist 73.0 | D3 ag inconclusive | D2 ag-3 inconclusive
COc1ccc(CCNC2CCC(c3ccccc3)CC2)cc1 (centres undefined)	D2 ag-1 36, D2 antagonist 78 | D3 ag inactive | D2 ag-3 inactive
O=C(NCC(c1ccco1)N1CCN(c2ccccc2F)CC1)C1CCCCC1 (centres undefined)	D2 ag-1 76.8, D2 ag-2 inconclusive, D2 antagonist 59.2 | D3 ag inconclusive | D2 ag-3 inconclusive
Cc1ccc(S(=O)(=O)N2CCN(C(=O)COC(=O)CSc3cc(C)ccc3C)CC2)c(C)c1	none | D3 ag inactive | D2 ag-3 inactive
CCCCN(CC)CCNC(=O)C1CCN(S(=O)(=O)c2cccc3nsnc23)CC1	none
CC(=O)CSc1nnc(-c2ccc(S(=O)(=O)N3CCOCC3)cc2)n1C	none (no result: D2 PAM-1, D2 ag-1, D2 antagonist) | D3 ag inactive | D2 ag-3 inactive
COc1cccc(N=c2oc3cc(O)ccc3cc2C(=O)NCC2CCCO2)c1 (centres undefined)	none
CCC1CCCCN1CCCNC(=O)C(C)n1nc(C)c2sc3ccccc3c2c1=O (centres undefined)	none
Nc1nc(N2CCN(c3cccc(Cl)c3)CC2)n[nH]1	none
Cc1ccc(C(=O)N2CCN(Cc3ccc4c(c3)OCO4)CC2)o1	none (no result: D2 PAM-1, D2 ag-1, D2 antagonist) | D3 ag inactive | D2 ag-3 inactive
O=C(Nn1cnnc1)c1ccncc1	none | D3 ag inactive | D2 ag-3 inactive
Cc1ccc([N+](=O)[O-])c(OCCN2CCNCC2)c1	D2 ag-1 68.3, D2 antagonist 71.5 | D3 ag inconclusive | D2 ag-3 inactive
CCCCOc1ccccc1/C=N/NC(=O)CC#N	none
CCC(C)N(NC(C)=O)c1nc(Cl)nc(NC(C)(C)C)n1 (centres undefined)	D2 ag-1 80 | D3 ag inactive | D2 ag-3 inactive
O=C(NNC(=S)Nc1cccc(C(F)(F)F)c1)c1ccncc1	none (no result: D2 PAM-1, D2 ag-1, D2 antagonist, B2AR arrestin)
Cc1nn(C)c(C)c1CN(C)C(=O)c1nn2c(c1Br)NC(c1cccs1)CC2C(F)(F)F (centres undefined)	none
Cc1cc(OCC(=O)Nc2ncn[nH]2)ccc1Cl	none | D3 ag inactive | D2 ag-3 inactive
CCCN1CCc2c(sc(NC(=O)c3ccc(S(=O)(=O)N4CCN(C(=O)OCC)CC4)cc3)c2C(N)=O)C1	D2 ag-1 46.9 | D3 ag inactive | D2 ag-3 inactive
OCCC1CN(CCCc2ccccc2)CCN1Cc1ccccc1 (centres undefined)	D2 ag-1 57.3, D2 antagonist 40.2 | D3 ag inactive | D2 ag-3 inactive
